Source: PubChem (National Center for Advancing Translational Sciences (NCATS))
Rows were chosen to be rich in hits. Some 12% of all compounds tested hit in one or more screens of this group.
Sfp PPTase inh: blocks B. subtilis Sfp PPTase activity; Q9F4F7; Biochemical Sfp PPTase activity, qHTS; Potency, µM, for inactives: largest response in the series, negative = inhibition, usual class: inhibitors; 310,000 compounds, 3.5% hits;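 note: the enzyme is Sfp with the accession as filed and its product quenches rhodamine fluorescence; 0% = enzyme reaction without inhibitor and -100% = no enzyme wells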
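With Hepes-Na pH 7.6 buffer containing 10 mM MgCl2, Sfp (15 nM) modified BHQ-2-YbbR (12.5 uM) using rhodamine-CoA (5 uM). Two reads 30 minutes apart at 525/598 nm yielded each well's rate.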
G9a inh: blocks human histone lysine methyltransferase G9a; G9a H3K9 monomethylation, AlphaScreen, 2 h; 350,000 compounds, 8.8% hits; Q96KQ7; AID 504332; Potency, µM (series often up to 102 µM), for the others: at the top dose activity, negative = inhibition, actives largely listed as inhibitors; note: % is set by controls: 0 for no effect and ±100 for the full control effect; nearly all actives have a fitted effect of over 75% in size
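Chemiluminescent proximity detection of H3K9 monomethylation, read after 10 min bead incubation in the dark. Reaction: 20 nM G9a, 500 nM biotin-H3K9 peptide, 20 uM SAM cofactor, 2 h, room temperature, following 15 min enzyme-compound preincubation.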
BAZ2B inh: inhibitors of human BAZ2B bromodomain | 360,000 compounds, 4.4% hits | AlphaScreen BAZ2B-H3K14Ac peptide displacement | Potency, µM (series often up to 114 µM), for the others: top-dose activity change, negative = inhibition, hits mostly inhibitors; note: % is set by controls: 0 for no effect and ±100 for the full control effect; nearly all actives have a fitted effect of over 60% in size
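Compounds, titrated to a top concentration of 110 uM, were incubated 30 min at room temperature with preformed BAZ2B/acetyl-K14 H3 peptide complex (50 nM each). Proximity signal was measured by AlphaScreen after 20 min with beads.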
HP1b binding inh: HP1-beta chromodomain-methylated histone interaction inhibition. 390,000 compounds, 0.56% hits. P83916. AlphaScreen HP1-beta / biotin-H3K9me3 peptide binding. AID 540317. Potency, µM (series often up to 114 µM), without a hit: at the highest dose activity change, negative = inhibition, most hits filed as inhibitors; note: nearly all actives have a fitted effect of over 70% in size
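HP1-beta protein (50 nM final) preincubated 30 min at room temperature with biotinylated H3(1-18)K9me3 peptide (50 nM) in PBS pH 7.4, 0.01% Tween-20, then compound added for 30 min. AlphaScreen streptavidin donor/nickel chelate acceptor beads (10 ug/mL final), 30 min dark, luminescence read.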
JMJD2A Tudor inh: inhibitors of human JMJD2A Tudor domain | O75164 | AlphaScreen JMJD2A-Tudor / H3K4me3 peptide binding | Potency, µM (titrated, usually from 114 µM), inactives show top-dose activity change, negative = inhibition, actives largely listed as inhibitors | 390,000 compounds, 4.4% hits; note: % is set by controls: 0 for no effect and ±100 for the full control effect; nearly all actives have a fitted effect of over 50% in size
* hit, by the source's call; ? = inconclusive; . = no result given; ! = not active in a repeat; [ ] = remark or other dose. Calls come from the whole dose curve; as a rule, active = well fitted curve in the direction sought with a large enough effect; inconclusive = small, poorly fitted or top-dose-only effect, or another doubt; inactive = no such curve, though single readings can be large; an effect the other way counts as inactive or inconclusive. Potency is the fitted concentration of half-maximal effect.

SMILES	Sfp PPTase inh	G9a inh	BAZ2B inh	HP1b binding inh	JMJD2A Tudor inh
Cc1nn(-c2ccccc2)c(C)c1/C=N/n1cnnc1	-1%	-37%	.	38%	-5%[57.1 µM]
Cc1ncsc1CCOC(=O)c1cccnc1	0%	?	50µM*	16%	?
COc1ccc(OC)c(CNC(=O)CSc2c3c(nc4cc(Cl)ccc24)CCCC3)c1	.	5%[59 µM]	-15%	31%	-14%
O=C(c1cc(COc2ccc(F)cc2Cl)on1)N1CCCCCCC1	0%	62%	46%	79%	20µM*
NS(=O)(=O)c1ccc(CCNC(=S)NC2CCCC2)cc1	10%	-2%	-28%	?	-9%
CCOCC(=O)Nc1nnc(C2CCCCC2)s1	-27%	?	7%	-27%	-15%
CCC(C)NCCCCOc1ccc(Br)cc1 (stereo unspecified)	-13%	8.9µM*	?	?	1.6µM*
Cc1ccc(-n2c(C)cc(C=C(C#N)C#N)c2C)cc1	-17%	-6%[59 µM]	3%	9%	-21%
COc1ccccc1C1c2c(ncn(-c3ccccc3)c2=N)Oc2ccc3ccccc3c21 (stereo unspecified)	.	.	.	.	56µM*
O=C(NCC(c1ccco1)N1CCc2ccccc21)c1ccc([N+](=O)[O-])cc1 (stereo unspecified)	.	26%[2.33 µM]	-7%	-2%	-22%
O=C(O)CN1C(=O)/C(=C\c2cc(Br)ccc2OCc2ccccc2Cl)SC1=S	?	14µM*	45µM*	-20%	?
Cc1cccc(NC(=O)c2ccc(N3CCCCC3)c([N+](=O)[O-])c2)n1	-6%	?	11µM*	?	?
CCc1ccc(NC(=O)COC(=O)CC2CCCC2)cc1	.	.	.	69%	8%
O=C(NNS(=O)(=O)c1ccc(F)c(Cl)c1)c1cccc(S(=O)(=O)N2CCOCC2)c1	-13%	-9%	-6%	26%	-8%
Cc1ccc(N2CC(C(=O)Nc3nnc(SCC(N)=O)s3)CC2=O)cc1 (stereo unspecified)	0%	40µM*	-8%	38%	-15%
COc1ccc(OC)c(NC(=O)[C@H](CSCc2ccccc2)N2Cc3ccccc3C2=O)c1	.	-5%[59 µM]	-34%	28%	-29%
O=C(CSc1ccc2ccccc2c1)N1CCN(c2ccc(O)cc2)CC1	50µM*	16µM*	50µM*	-28%	50µM*
CCOC(=O)C1=C(C)OC(N)=C(C#N)C1c1ccsc1 (stereo unspecified)	-2%	10µM*	-38%	41%	-7%
O=C(NNS(=O)(=O)c1ccccc1[N+](=O)[O-])c1cccc(Br)c1	-12%	-5%	-20%	21%	11µM*
COc1ccc(OCC#CCNC(C)(C)C)cc1	?	7.9µM*	56µM*	?	40µM*
N#CC1=C(N)Oc2cc(O)ccc2C1c1cccs1 (stereo unspecified)	?	56µM*	-3%	28%	-3%
COc1cc(C(=O)NNc2nc3cc4c(cc3s2)OCO4)cc(OC)c1OC	20µM*	?	4%	43%	-14%
CC(C)COCC(CN(Cc1ccccc1)c1ccccc1)N1CCCC1 (stereo unspecified)	-19%	10µM*!	?	35%	-3%
S=c1[nH]nc(-c2cc(-c3ccccc3)n[nH]2)n1/N=C/c1ccc(Cl)cc1	-5%	?	-21%	25%	-31%
COc1ccc(C(=O)c2c(C)c3ccccc3n2CC(O)CNC(C)C)cc1 (stereo unspecified)	32µM*	45µM*	-9%	1%	-26%
SMILES	Sfp PPTase inh	G9a inh	BAZ2B inh	HP1b binding inh	JMJD2A Tudor inh
CCN1CCSc2ccc(C(=O)NCc3ccccc3Br)cc21	13%	-1%	?	20%	-23%
CCN1CCN(c2cc(C)c3cc(NC(=O)/C=C/c4ccc(C)cc4)ccc3n2)CC1	.	7%[59 µM]	1%	20%	-15%
Cc1cccc(NC(=O)C2CCN(c3nnc(C)c4c(C)n(-c5ccccc5)nc34)CC2)c1C	.	-3%[59 µM]	-4%	9%	-8%
COc1ccc(CCNC(=O)/C(C#N)=C/c2ccc(OCC(=O)NCC3CCCO3)cc2)cc1OC (stereo unspecified)	17%	8%[0.501 µM]	0%	29%	-22%[57.1 µM]
O=C(COC(=O)C1CC2CCCC(C1)C2=O)c1cccc(Br)c1 (stereo unspecified)	.	?	14%	51%	-2%
CC(=O)Nc1ccc(S(=O)(=O)N2CCN(C(C)CCc3ccccc3)CC2)cc1 (stereo unspecified)	-13%	7.1µM*	50µM*	?	1µM*
CCOc1ccc(S(=O)(=O)Nc2cccc(C(=O)N3CCN(c4ccc(OC)cc4)CC3)c2)cc1	-3%	11µM*	?	-12%	?
CCc1cccc(C)c1NC(=S)NCc1ccc2c(c1)cc(C)n2C	9%	40µM*	25µM*	-18%	50µM*
CCN(CC)c1ccc(NC(=S)NC(=O)c2cccs2)cc1	?	.	10µM*	?	18µM*
Cc1cccc(C(=O)n2c(=S)nc3ccccn32)c1	40µM*	2.2µM*	1%	-45%	-16%
CCOCCCNC(=O)c1cnc2sc(N3CCCCCC3)nn2c1=O	.	11%[59 µM]	-12%	?	-17%
COc1cccc(-c2nnc(SCC(=O)NC3CCCCC3)o2)c1	.	8.9µM*	-6%	-13%	-15%
COc1ccc(Cl)cc1NC(=O)CCC(=O)N1CCOc2ccccc21	.	-32%[59 µM]	-32%	34%	9%
O=C(C1CCN(c2ncnc3c2nc2n3CCCCC2)CC1)N1CCN(c2ccc(Cl)cc2)CC1	.	-9%[59 µM]	-1%	-19%	-22%
CC(Sc1nc2ccccc2s1)C(=O)Nc1ccc2c(c1)OCO2 (stereo unspecified)	-4%	1.8µM*	-10%	35%	8%
CCOCc1nnc(NC(=O)c2c(-c3ccccc3)noc2C)s1	?	32µM*	-2%	-23%	-28%
C=CCOc1c(Br)cc(/C=C2/C(=O)ON=C2C)cc1OC	?	32µM*	?	12%	20µM*
Cc1nnc(Nc2ccc(S(N)(=O)=O)cc2)c2ccccc12	15%	-4%	-7%	22%	-22%
Cc1nc(NC(=O)c2ccco2)sc1-c1csc(Nc2ccc(Cl)cc2)n1	2%	12%[0.501 µM]	?	-8%	?
COc1ccc(-c2csc(Nc3ccccc3)[n+]2CC(O)c2ccc([N+](=O)[O-])cc2)cc1 (stereo unspecified)	-7%	14µM*	?	?	?
Cc1cc(NCCCn2ccnc2)n2nc(-c3ccc(F)cc3)cc2n1	-7%	-47%[12.7 µM]	?	19%	-28%
CCOC(=O)c1cc(CC)sc1N1C(=O)CC(Sc2ncccc2C(=O)O)C1=O (stereo unspecified)	-20%	25µM*	-22%	54%	-6%
CC(/C=C1\N=C(SCc2ccccc2Cl)SC1=O)=C\c1ccccc1	-4%	-12%	?	?	56µM*
COc1ccc(NC(=S)NCc2ccc3c(c2)cc(C)n3C)cc1	4%	40µM*	45µM*	?	50µM*
